Laboratory results reported in PubChem BioAssay AID1508600 (Functional Genomics Laboratory (NCATS/FGL), 2020).
Out of some 53,000 sequences screened, about 3,700 (7%) were called active. This is one part of a sample in which actives are shown more often than they occur.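 The calls were made as follows: active = gene knockdowns whose robust z-score for IL-1 alpha signal is at least 2 or at most -2, so actives lie on both sides; inactive = the rest.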

assay: Components of the Cytosolic LPS Sensing Pathway: Gene Identification via Genome-wide siRNA Screen; conditions: RAW264.7 macrophages, IL-1a HTRF, actives lie on both sides, screened at 100 nM (by protocol), cells primed 5 h with Pam3CSK4 first
Description: Non-canonical inflammasome activation by cytosolic LPS is a critical component of the host response to Gram-negative bacterial infection, however we lack a comprehensive understanding of the cellular processes that control this pathway. Here we describe a genome-wide siRNA screen to identify genes regulating the mouse macrophage IL-1 alpha response to cytosolic LPS.
RAW264.7 cells were maintained in complete DMEM media, comprising DMEM with 4.5 g/L glucose, 10% FBS (Gemini Bio-Products, West Sacramento, CA), 2 mM Glutamine (Lonza) and 20 mM HEPES (Lonza), hereafter complete DMEM.
The RNAi screen was conducted in 384-well format using the Ambion Silencer Mouse Genome siRNA Library (#4391425), which consists of three unique, nonoverlapping, nonpooled siRNAs for each of 17,000 gene targets. siRNA reagents ([…]) were stamped into 384-well white flat-bottom microplates (Corning, 3570) using a Velocity11 VPrep liquid handling system (Agilent) integrated into a BioCel robotic platform (Agilent) in columns 1-22, leaving columns 23-24 empty for negative (Ambion, Negative control #1) and positive (mouse Casp4) controls, respectively. The median value of each plate's negative control column was used to normalize sample wells, and the positive control was used to assess transfection efficiency and assay performance.
Lipofectamine RNAiMAX Transfection Reagent ([…]; Invitrogen) was added in […] serum-free, antibiotic-free media to plate wells using a Thermo Scientific Matrix WellMate and Microplate Stacker. Plates were incubated for 45 min at room temperature to allow for the sufficient formation of siRNA-lipid complexes. Cells were seeded at a density of 1x10^4 cells per well in 20 microL media containing 20% (vol/vol) FBS without antibiotics. The final concentration of siRNA in each well was 100 nM. Cells were cultured for 48h at 37 degrees C in 5% CO2 before addition of […] of TLR ligand Pam3CSK4 for 5 hours. The medium was then removed, replaced with […] growth media and cell were transfected with […] of LipidA and TransIT-TKO (Mirus) for 24 hour. At the end of the LipidA treatment, […] of supernatant was transferred to a 384 Greiner Bio-one non-binding low volume plate and […] of IL-1a HTRF reagent (Cisbio, 62MIL1APEH) was added and incubated at room temperature overnight. The plates were read on an EnVision plate reader (PerkinElmer). Cell viability was measured by adding 20ul Cell Titer Glo to the original plate and running a luminescence read on the EnVision. The quantified IL-1a signal for each siRNA gene-targeted well was divided by the median of the negative control wells and multiplied by 100 to achieve a negative control normalized value for each well/siRNA. This normalized value was then used to generate a robust z-score by first taking the log of each value and then by subtracting the median and dividing by the […].

z-score, active:
GGGAAUAUUUGGAUAACUUTT against Pak7 4.24
GGCUCUAAAACUGUCAGACTT against Scp2d1 2.25
GGAAAAGAAACCAGUUUCUTT against C230012O17Rik -2.07
GGUGCUCCACAACACCUAUTT against 2510039O18Rik 2.05
GGCCACAAAGACUCUGUGATT against Aamp -2.25
GCUACAAUUGGCCUUAUCUTT against Stpg2 -3.03
CCCAAACAGACUAGAUCCGTT against Rab20 3.37
GGAGACUUAUUGAGCAAGUTT against Usp44 4.42
CCAGCAUCUACUGUCUGACTT against Sstr1 4.2
GGCCUGGAUUCCUUAACAATT against Lgi1 -3.23
GGUACAAAAUGGCUUGUUGTT against Tmem215 2.53
CCAACAAUUCUGCCAAGACTT against Arrb2 -2.57
GGUGGCAAAGUGGUGAUCCTT against Fabp7 2.05
GGUAGAUCCUAUCCUGUCUTT against Foxo4 -2.57

z-score, inactive:
GCGUAGCUGUAGUGAACCATT against Erh 1.78
GCACGAUCUUCCAAACCCUTT against Dhh -1.25
GCUUUAGAACAGAGGGUUATT against Scd4 0.989
CGAUUGACUUAAGAUUCAGTT against Hlf -0.612
GGCUUAAUGUUGCUUCAGATT against Aven -0.959
GGUUCUUUGGCUCUGUAUGTT against Atp5c1 -0.64
GCUCUUAUCAGCAUGUAUATT against Birc6 1.7
GGCUCAGUCCCAUCAGCAUTT against Gdf7 0.524
GGAAGAGCUGCUGAAUUCATT against Mthfd2 0.052
GCAGCUUGAGUUCUCGAAUTT against BC049715 0.971
CGGAUUACAAACCAUAAAATT against Mex3b -0.497
GGAAUCAUGCUGAAAGAGATT against Apom -0.123
CCAUGUCUUGAACUUGGAUTT against Tsks 0.793
CGAAGUCGUGGCAAUGAUUTT against Nfu1 1.39
GGCCAAACAAGACCCAUCUTT against Ppil2 -0.621
GGCAGAAACCCUUCUAUGUTT against Bmp8a -1.55
GGAAGAAGCCUUUUGAGUGTT against Peg3 1.39
GGUGGAAAGAGAGAGCUACTT against Slc12a7 0.458
GCUACAUCGCUCUUAUAGCTT against Foxl1 0.0236
GCUCAGAAUAUCACAUCAATT against Ppm1b -1.59
GGUUUUAUCCCUGUUUCCUTT against Naaa -0.115
GGCAUCUUCCUUUAAAAAGTT against Gar1 -0.708
CCAUACAAGUAUCCGAACUTT against 1700102P08Rik 1.03
GGCAAAUCAUUGAUCAGAATT against Mtrf1 -0.214
CCUGAUCAUGUUGAAGGAATT against Ktn1 0.256
GGGCCUUACGUCAUUCUCUTT against Dnajb7 -0.319
GGAGCUGAGCAACAUCACATT against Il13 -1.35
GCCUGUUCUAGGUGACCUATT against Chd3 0.236
GGGAUGCUGUAGAUGGAAUTT against Olfr978 0.0466
GGAACAGGCCGAGUUAGUATT against Olfr414 1.45
GGAGGACAACAGCAAAACATT against Atoh1 -1.01
GGUGAACCUCAACAGACUCTT against Gtf3c4 -1.7
CGACAUGUCAAAACUCACGTT against Zfp791 1.22
GGUACAACUGCUCAUUUUUTT against Rhbdd1 -0.0082
CCAAGUUUUUAUGCAGAUATT against Pip5k1b 1.6
CCUCAGUUAUAGAUGAUCUTT against Rdh11 0.319
GCAUCCUUUGUCGAAGUGGTT against Clec18a -0.495
GGAAACAAAGUCAAUGUGGTT against Cnn1 -0.522
GGGACUCGAGUUUCAUCUATT against Casc1 0.768
GCUAUGACAGUUAUGCUACTT against Cirbp 0.874
GGAGAGACAUCCAAAAGUATT against H60a 0.658
GGGAACAAGUUGAGCUACUTT against Ebp -0.0574
GGUCAAUGAACAGCACCGGTT against Igfbp2 0.723
GGUGACACAGGAGAAGAAGTT against Colec10 -0.00926
GGUUUUCUUUUCUUCUGCCTT against Aar2 -1.11
GGAUCAAAUUACAGAUCUUTT against Eef1e1 1.81
GGAGAAAUUUAAGAAGAGUTT against Xrcc5 0.674
GGUACAAUACAUUCAAACATT against Serpinb6c -0.82
CCAGUUUAUCACAUAACCUTT against Wasl -0.928
CGAAGAUAUUACUAUUCUGTT against Lama2 1.65
GGAGAAAAGCAAUAAUGAATT against Klf12 -1.07
GGAGCAACUAAUGAAGAAATT against Dnajc22 -0.064
GGACUCAAUAAGAACCUCGTT against Papss1 -1.25
GGAGAGGAAAAUUGUAUUUTT against Alox12 -0.037
GGUAGAAACAAAGAAAUAGTT against 9130023H24Rik -0.183
